Our source for the binding signal values is publication PMC7862700, “An all-to-all approach to the identification of sequence-specific readers for epigenetic DNA modifications on cytosine”.

What all share (experiment): DAPPL (digital affinity profiling via proximity ligation, sequencing); 10 mM Tris-HCl pH 7.5, 50 mM NaCl, 1 mM DTT, 4% glycerol, room temperature, 30 min; GST-TFs on glutathione beads, 16-mer random dsDNA library, 0.1% formaldehyde crosslink after washing; high values mean tight binding
One test has as its target T1, FEV (Homo sapiens, UniProt Q99581 1-238).
T1 sequence: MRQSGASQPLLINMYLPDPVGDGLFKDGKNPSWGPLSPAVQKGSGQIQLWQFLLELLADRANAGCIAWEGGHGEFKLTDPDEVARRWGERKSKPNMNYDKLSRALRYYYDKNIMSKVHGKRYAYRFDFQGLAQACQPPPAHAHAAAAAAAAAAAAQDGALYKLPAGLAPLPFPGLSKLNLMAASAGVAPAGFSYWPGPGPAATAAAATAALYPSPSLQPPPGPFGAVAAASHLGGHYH
The conditions noted are these: protein: recombinant; tags: N-terminal GST; dsDNA, one strand shown. The method, boiled down:
(§1)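 After expression in yeast as GST fusions, human transcription factors were bound to glutathione beads, DNA-barcoded and mixed with a tag-only sample. The pools were incubated with 200 nmole of a 16-mer random double-stranded DNA library in Tris/NaCl/DTT/glycerol buffer (30 min, room temperature), washed and crosslinked with 0.1% formaldehyde. Proximity ligation with BsaI/T4 ligase ran for 1 h at 37 °C, before PCR amplification and sequencing on an Illumina NextSeq500. Binding signal is a hexamer's read frequency for a factor divided by its frequency for the tag-only sample.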

For the next test, the target named is ETV5 (Homo sapiens, UniProt P41161 1-510). The conditions noted are these: protein: recombinant; tags: N-terminal GST; dsDNA, one strand shown. The gist of the method:
as §1

The next test addresses HSF1 (Homo sapiens, UniProt Q00613 1-529). The settings on record: protein: recombinant; tags: N-terminal GST; chain copies: 3; dsDNA, one strand shown. The method, boiled down:
as §1

The next test addresses T2, SPIC (Homo sapiens, UniProt Q8N5J4 1-248).
T2 sequence: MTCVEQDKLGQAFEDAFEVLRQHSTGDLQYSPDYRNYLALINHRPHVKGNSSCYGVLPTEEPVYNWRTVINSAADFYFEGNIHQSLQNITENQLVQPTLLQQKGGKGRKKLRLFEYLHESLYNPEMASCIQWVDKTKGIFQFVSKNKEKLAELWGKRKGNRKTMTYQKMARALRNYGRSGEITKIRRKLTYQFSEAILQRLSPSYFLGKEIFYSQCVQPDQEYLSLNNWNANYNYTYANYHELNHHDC
The conditions noted are these: protein: recombinant; tags: N-terminal GST; dsDNA, one strand shown. The gist of the method:
as §1

In a further test the target is ELF4 (Homo sapiens, UniProt Q99607 1-663). The settings on record: protein: recombinant; tags: N-terminal GST; dsDNA, one strand shown. The method, boiled down: as §1
Chain of ELF4 (Q99607 whole entry): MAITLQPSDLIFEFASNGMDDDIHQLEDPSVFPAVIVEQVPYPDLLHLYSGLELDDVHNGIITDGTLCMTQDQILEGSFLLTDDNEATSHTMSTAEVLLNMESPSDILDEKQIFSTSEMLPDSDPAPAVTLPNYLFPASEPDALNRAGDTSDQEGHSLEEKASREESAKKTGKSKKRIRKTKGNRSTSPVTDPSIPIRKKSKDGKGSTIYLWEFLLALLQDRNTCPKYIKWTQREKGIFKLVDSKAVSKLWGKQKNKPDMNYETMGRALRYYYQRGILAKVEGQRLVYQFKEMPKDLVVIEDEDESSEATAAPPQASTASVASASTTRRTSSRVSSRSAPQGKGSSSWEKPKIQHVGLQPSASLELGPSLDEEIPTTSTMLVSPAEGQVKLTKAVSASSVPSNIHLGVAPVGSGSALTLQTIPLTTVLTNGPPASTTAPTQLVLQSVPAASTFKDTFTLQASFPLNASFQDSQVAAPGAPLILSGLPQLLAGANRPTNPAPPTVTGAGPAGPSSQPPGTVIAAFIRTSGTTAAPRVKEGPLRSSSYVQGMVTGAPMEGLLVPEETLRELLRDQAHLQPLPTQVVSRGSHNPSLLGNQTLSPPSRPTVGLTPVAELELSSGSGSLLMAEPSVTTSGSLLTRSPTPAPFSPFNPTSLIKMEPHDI
The next test addresses T3, ELK4 (Homo sapiens, UniProt P28324-2 1-405).
T3 sequence: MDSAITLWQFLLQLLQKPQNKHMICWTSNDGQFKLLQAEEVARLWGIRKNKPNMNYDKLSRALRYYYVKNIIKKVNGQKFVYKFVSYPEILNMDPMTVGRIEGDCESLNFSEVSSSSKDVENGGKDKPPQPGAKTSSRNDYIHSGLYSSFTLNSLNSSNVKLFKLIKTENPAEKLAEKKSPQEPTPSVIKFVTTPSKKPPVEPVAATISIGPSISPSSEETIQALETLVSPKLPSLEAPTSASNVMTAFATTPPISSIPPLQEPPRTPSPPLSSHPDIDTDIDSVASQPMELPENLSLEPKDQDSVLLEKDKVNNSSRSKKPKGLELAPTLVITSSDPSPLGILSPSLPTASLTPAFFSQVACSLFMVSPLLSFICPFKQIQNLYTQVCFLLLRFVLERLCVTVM
The conditions noted are these: protein: recombinant; tags: N-terminal GST; dsDNA, one strand shown. The gist of the method:
as §1

The next test has as its target T4, ETV2 (Homo sapiens, UniProt O00321 1-342).
T4 sequence: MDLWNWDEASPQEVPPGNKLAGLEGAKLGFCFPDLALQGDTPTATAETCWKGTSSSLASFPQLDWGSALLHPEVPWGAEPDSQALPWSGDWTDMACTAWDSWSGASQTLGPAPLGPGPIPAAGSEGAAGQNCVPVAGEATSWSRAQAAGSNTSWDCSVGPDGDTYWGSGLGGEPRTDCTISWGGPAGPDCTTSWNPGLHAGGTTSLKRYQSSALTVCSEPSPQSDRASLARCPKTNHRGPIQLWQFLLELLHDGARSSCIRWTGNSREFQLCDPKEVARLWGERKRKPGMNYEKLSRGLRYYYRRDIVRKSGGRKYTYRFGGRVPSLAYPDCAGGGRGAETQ
The conditions noted are these: protein: recombinant; tags: N-terminal GST; dsDNA, one strand shown. The gist of the method: as §1

Another test deals with T5, ELF3 (Homo sapiens, UniProt P78545 1-371).
T5 sequence: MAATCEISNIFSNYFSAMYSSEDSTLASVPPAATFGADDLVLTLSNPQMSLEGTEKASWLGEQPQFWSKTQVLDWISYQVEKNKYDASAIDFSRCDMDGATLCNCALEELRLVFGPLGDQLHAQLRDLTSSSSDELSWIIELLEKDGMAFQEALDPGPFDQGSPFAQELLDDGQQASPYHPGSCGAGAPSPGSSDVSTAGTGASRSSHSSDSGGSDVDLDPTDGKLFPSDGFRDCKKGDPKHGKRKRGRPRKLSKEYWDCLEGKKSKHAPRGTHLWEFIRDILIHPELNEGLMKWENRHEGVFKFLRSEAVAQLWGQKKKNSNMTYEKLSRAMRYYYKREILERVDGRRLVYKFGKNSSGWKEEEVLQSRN
The settings on record: protein: recombinant; tags: N-terminal GST; dsDNA, one strand shown. The method, boiled down:
as §1

For the next test, the target named is CRX (Homo sapiens, UniProt O43186 1-299). The conditions noted are these: protein: recombinant; tags: N-terminal GST; dsDNA, one strand shown. The gist of the method: as §1
Chain of CRX (O43186 whole entry): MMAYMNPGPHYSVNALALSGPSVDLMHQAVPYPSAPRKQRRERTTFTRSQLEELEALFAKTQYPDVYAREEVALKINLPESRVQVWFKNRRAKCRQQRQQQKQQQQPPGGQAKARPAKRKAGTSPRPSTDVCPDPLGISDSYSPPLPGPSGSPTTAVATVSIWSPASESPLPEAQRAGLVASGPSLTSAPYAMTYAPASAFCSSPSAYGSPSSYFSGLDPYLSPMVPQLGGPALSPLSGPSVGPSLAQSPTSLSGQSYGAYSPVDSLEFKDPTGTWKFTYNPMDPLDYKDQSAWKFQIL
The next test deals with ETV1 (Homo sapiens, UniProt P50549 1-477). The conditions noted are these: protein: recombinant; tags: N-terminal GST; dsDNA, one strand shown. The gist of the method:
as §1

The target of another test is T6, ERF (Homo sapiens, UniProt P50548 1-548).
T6 sequence: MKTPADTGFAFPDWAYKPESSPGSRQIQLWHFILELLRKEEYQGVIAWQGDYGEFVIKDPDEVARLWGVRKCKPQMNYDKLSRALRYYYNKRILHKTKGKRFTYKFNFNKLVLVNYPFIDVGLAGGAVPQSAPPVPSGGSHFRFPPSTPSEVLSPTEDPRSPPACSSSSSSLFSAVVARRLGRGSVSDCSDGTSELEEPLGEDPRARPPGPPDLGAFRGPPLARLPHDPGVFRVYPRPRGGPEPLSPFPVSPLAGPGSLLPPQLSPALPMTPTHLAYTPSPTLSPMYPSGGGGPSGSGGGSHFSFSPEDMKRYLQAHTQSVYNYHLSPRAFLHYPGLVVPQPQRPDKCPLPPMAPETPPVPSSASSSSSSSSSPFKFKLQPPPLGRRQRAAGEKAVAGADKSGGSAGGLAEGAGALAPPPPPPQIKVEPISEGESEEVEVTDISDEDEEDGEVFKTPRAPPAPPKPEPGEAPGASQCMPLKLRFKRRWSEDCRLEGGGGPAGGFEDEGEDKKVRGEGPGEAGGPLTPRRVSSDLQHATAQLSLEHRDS
The settings on record: protein: recombinant; tags: N-terminal GST; dsDNA, one strand shown. The method, boiled down:
as §1

Another test concerns the target T7, ETV3L (Homo sapiens, UniProt Q6ZN32 1-361).
T7 sequence: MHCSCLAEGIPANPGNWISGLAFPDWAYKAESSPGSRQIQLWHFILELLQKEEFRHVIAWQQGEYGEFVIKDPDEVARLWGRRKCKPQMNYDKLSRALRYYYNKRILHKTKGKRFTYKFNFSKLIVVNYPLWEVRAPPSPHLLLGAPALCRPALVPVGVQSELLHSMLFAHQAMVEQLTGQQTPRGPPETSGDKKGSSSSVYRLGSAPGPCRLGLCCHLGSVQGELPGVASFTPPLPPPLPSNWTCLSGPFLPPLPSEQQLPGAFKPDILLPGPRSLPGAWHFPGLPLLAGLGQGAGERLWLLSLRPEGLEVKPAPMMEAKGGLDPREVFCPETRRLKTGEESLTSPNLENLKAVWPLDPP
The conditions noted are these: protein: recombinant; tags: N-terminal GST; dsDNA, one strand shown. The gist of the method: as §1

For another test, the target named is T8, ETS2 (Homo sapiens, UniProt P15036 1-469).
T8 sequence: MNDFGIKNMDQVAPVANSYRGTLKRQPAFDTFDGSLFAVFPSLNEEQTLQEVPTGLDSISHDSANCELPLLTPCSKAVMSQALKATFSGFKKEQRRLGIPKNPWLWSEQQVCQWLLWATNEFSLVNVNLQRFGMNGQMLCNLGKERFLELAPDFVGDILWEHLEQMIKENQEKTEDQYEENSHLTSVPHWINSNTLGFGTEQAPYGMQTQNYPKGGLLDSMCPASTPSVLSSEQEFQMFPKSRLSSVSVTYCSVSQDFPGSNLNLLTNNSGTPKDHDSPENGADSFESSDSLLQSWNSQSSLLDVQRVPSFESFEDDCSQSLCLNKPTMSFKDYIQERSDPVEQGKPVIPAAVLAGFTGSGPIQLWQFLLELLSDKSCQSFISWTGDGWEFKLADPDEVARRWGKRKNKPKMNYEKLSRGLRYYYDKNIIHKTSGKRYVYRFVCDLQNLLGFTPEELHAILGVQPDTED
The settings on record: protein: recombinant; tags: N-terminal GST; dsDNA, one strand shown. The method, boiled down:
as §1

The next test has as its target T9, SPDEF (Homo sapiens, UniProt O95238 1-335).
T9 sequence: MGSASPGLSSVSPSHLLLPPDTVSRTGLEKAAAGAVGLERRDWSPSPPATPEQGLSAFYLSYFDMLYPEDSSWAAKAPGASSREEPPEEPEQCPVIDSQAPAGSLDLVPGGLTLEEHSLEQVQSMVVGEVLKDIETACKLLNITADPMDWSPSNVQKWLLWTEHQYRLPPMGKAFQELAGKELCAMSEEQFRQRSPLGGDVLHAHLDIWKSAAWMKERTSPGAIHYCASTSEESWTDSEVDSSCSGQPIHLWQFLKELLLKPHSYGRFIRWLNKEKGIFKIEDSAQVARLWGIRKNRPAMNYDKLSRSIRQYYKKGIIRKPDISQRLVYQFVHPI
The settings on record: protein: recombinant; tags: N-terminal GST; dsDNA, one strand shown. The gist of the method: as §1

The next test deals with T10, ETV7 (Homo sapiens, UniProt Q9Y603 1-341).
T10 sequence: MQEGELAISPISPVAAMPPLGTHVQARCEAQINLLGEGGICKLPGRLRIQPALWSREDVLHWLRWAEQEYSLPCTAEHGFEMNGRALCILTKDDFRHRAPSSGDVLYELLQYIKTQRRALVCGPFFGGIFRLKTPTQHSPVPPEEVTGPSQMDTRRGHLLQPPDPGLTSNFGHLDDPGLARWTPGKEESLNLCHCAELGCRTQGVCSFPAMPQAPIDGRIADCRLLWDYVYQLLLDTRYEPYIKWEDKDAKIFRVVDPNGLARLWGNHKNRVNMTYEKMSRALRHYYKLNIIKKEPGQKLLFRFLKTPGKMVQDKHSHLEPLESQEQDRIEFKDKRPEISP
The conditions noted are these: protein: recombinant; tags: N-terminal GST; dsDNA, one strand shown. The gist of the method: as §1

For a further test, the target named is T11, ELF5 (Homo sapiens, UniProt Q9UKW6-2 1-255).
T11 sequence: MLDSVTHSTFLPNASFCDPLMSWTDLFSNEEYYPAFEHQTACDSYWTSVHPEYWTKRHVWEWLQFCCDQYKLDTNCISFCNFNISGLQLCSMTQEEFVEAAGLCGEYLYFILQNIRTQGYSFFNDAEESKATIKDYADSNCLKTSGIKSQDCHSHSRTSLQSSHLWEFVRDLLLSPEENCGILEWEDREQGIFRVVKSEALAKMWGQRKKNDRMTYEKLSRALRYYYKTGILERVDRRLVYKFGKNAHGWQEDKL
The conditions noted are these: protein: recombinant; tags: N-terminal GST; dsDNA, one strand shown. The method, boiled down: as §1

A further test addresses T12, ETV3 (Homo sapiens, UniProt P41162-2 1-143).
T12 sequence: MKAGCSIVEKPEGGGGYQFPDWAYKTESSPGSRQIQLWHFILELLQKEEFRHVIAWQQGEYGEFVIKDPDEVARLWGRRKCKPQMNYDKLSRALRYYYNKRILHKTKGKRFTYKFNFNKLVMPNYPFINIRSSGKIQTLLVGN
The conditions noted are these: protein: recombinant; tags: N-terminal GST; dsDNA, one strand shown. The gist of the method: as §1

For another test, the target named is ETV6 (Homo sapiens, UniProt P41212 1-452). The conditions noted are these: protein: recombinant; tags: N-terminal GST; dsDNA, one strand shown. The gist of the method:
as §1

Chain of ETV1 (P50549 whole entry): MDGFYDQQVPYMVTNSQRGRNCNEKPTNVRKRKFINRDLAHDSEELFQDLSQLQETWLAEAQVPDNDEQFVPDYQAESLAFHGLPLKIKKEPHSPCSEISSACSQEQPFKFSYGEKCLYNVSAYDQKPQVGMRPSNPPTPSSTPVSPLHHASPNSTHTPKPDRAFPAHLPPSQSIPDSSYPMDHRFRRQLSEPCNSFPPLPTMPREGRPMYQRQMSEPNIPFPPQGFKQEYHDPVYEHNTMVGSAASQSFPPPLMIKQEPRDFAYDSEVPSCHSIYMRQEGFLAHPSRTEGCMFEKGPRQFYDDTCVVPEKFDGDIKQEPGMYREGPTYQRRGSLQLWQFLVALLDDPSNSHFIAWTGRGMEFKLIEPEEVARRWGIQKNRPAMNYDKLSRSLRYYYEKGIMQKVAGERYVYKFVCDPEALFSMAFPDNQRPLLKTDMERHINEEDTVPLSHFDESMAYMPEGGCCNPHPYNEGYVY
Chain of HSF1 (Q00613 whole entry): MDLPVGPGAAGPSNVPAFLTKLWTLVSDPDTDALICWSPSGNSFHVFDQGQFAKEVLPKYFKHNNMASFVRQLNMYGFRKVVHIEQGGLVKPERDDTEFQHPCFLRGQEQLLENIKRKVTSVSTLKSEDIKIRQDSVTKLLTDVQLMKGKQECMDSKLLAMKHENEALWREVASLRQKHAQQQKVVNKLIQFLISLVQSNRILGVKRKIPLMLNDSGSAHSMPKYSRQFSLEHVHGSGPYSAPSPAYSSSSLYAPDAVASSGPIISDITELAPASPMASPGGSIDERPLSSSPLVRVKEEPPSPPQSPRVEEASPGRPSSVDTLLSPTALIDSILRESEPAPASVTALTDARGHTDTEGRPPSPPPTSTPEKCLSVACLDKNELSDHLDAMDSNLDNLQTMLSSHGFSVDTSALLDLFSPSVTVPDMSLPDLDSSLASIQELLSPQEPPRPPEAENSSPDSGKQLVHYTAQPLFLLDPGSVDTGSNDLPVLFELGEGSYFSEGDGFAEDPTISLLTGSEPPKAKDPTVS
Chain of ETV5 (P41161 whole entry): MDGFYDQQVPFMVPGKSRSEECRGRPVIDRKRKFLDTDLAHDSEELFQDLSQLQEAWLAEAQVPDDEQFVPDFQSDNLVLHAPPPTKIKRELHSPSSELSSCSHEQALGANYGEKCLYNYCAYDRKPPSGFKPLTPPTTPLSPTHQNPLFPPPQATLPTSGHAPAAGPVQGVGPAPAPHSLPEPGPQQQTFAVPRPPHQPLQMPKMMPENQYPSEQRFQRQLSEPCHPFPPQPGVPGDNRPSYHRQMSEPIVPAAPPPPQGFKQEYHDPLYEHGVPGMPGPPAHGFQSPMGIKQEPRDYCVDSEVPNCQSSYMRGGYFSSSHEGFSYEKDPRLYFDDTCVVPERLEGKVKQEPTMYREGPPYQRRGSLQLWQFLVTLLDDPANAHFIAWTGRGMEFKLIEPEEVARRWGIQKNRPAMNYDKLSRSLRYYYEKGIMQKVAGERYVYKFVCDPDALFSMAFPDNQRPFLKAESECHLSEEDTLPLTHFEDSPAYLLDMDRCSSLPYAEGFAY
Chain of ETV6 (P41212 whole entry): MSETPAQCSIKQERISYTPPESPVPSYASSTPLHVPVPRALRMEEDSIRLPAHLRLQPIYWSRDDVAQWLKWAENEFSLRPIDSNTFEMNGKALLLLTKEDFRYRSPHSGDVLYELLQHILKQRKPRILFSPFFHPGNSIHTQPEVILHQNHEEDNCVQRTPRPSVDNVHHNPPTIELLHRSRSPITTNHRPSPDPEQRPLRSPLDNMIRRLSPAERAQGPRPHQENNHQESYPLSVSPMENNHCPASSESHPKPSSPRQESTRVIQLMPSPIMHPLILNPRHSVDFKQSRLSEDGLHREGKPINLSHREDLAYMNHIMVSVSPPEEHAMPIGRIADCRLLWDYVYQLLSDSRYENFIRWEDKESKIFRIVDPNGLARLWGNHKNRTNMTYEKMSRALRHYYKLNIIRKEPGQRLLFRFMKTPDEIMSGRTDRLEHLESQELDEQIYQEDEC

On to AACAAT, for which the binding signal with FEV was 1.29 fold enrichment (6-mer frequency, TF over GST control); with ETV5, 1.29 fold enrichment (6-mer frequency, TF over GST control); in the test with HSF1, 1.48 fold enrichment (6-mer frequency, TF over GST control); with SPIC it was 1.26 fold enrichment (6-mer frequency, TF over GST control); with ELF4, 1.32 fold enrichment (6-mer frequency, TF over GST control); with ELK4 it was 1.27 fold enrichment (6-mer frequency, TF over GST control). Further, the binding signal with ETV2 was 1.31 fold enrichment (6-mer frequency, TF over GST control); in the test with ELF3, 1.56 fold enrichment (6-mer frequency, TF over GST control); with CRX it was 1.24 fold enrichment (6-mer frequency, TF over GST control); in the test with ETV1 it was 1.36 fold enrichment (6-mer frequency, TF over GST control); in the test with ERF it was 1.31 fold enrichment (6-mer frequency, TF over GST control); with ETV3L, 1.26 fold enrichment (6-mer frequency, TF over GST control). For the same sequence, the binding signal with ETS2 is 1.27 fold enrichment (6-mer frequency, TF over GST control); in the test with SPDEF, 1.2 fold enrichment (6-mer frequency, TF over GST control); in the test with ETV7, 1.24 fold enrichment (6-mer frequency, TF over GST control); in the test with ELF5, 1.36 fold enrichment (6-mer frequency, TF over GST control); with ETV3, 1.32 fold enrichment (6-mer frequency, TF over GST control); in the test with ETV6, 1.31 fold enrichment (6-mer frequency, TF over GST control).
